Laboratory results published in article PMC8384837, “Expanding the binding specificity for RNA recognition by a PUF domain”.

Experiments:
Test in all cases: yeast three-hybrid, YBZ-1, SC-Leu-His + 0.5 mM 3-AT, 4 days
Settings in all cases: tags: N-Gal4 AD-HA kept; label: inside an RPR1-promoter hybrid RNA with tandem MS2 sites; ssRNA
PUM1 PUF domain R3-ARC = PUM1 PUF domain R3-ARC (Homo sapiens, UniProt Q14671 828-1176, C935A;Q939C)
Method in brief: (§1)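 Matching RNA elements and Pumilio-1 PUF domain libraries, randomized at the three base-contacting residues of every repeat, were co-expressed from a centromeric plasmid in strain YBZ-1 (LexA–MS2 coat fusion, HIS3 reporter). The repeat regions were PCR-amplified and Illumina-sequenced from cells grown four days on SC-Leu (input) or SC-Leu-His + 0.5 mM 3-AT (selection). The interaction score is the log change in variant frequency from input to selection. It is computed in log2, with a pseudocount of 1 for absent variants.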

PUM1 PUF domain R3-TWG = PUM1 PUF domain R3-TWG (Homo sapiens, UniProt Q14671 828-1176, C935T;R936W;Q939G)
Method in brief: as §1

PUM1 PUF domain R8-QWN = PUM1 PUF domain R8-QWN (Homo sapiens, UniProt Q14671 828-1176, N1122Q;Y1123W;Q1126N)
Method in brief: as §1

PUM1 PUF domain R8-KRA = PUM1 PUF domain R8-KRA (Homo sapiens, UniProt Q14671 828-1176, N1122K;Y1123R;Q1126A)
Method in brief: as §1

PUM1 PUF domain R8-FHK = PUM1 PUF domain R8-FHK (Homo sapiens, UniProt Q14671 828-1176, N1122F;Y1123H;Q1126K)
Method in brief: as §1

PUM1 PUF domain R7-EFG = PUM1 PUF domain R7-EFG (Homo sapiens, UniProt Q14671 828-1176, S1079E;N1080F;E1083G)
Method in brief: as §1

GGCUAGAACUAGUGGAUCCCCCGGCGCCCGGCGGCUCGAGCCCGGGUAAGUGUAAUUAGUCUGCAUGCCGCCGGGCGCCAUGCCUGCAGGUCGACUCUAGAAAACAUG
binding signal (PUM1 PUF domain R3-ARC): 1.82 log2 enrichment (interaction score)
binding signal (PUM1 PUF domain R3-TWG): 0.73 log2 enrichment (interaction score)

GGCUAGAACUAGUGGAUCCCCCGGCGCCCGGCGGCUCGAGCCCGGGUAAGCGUAAAUAGUCUGCAUGCCGCCGGGCGCCAUGCCUGCAGGUCGACUCUAGAAAACAUG
binding signal (PUM1 PUF domain R8-QWN): 3.25 log2 enrichment (interaction score)
binding signal (PUM1 PUF domain R8-KRA): 2.55 log2 enrichment (interaction score)
binding signal (PUM1 PUF domain R8-FHK): 3.34 log2 enrichment (interaction score)

GGCUAGAACUAGUGGAUCCCCCGGCGCCCGGCGGCUCGAGCCCGGGUAAGUCUAAAUAGUCUGCAUGCCGCCGGGCGCCAUGCCUGCAGGUCGACUCUAGAAAACAUG
binding signal (PUM1 PUF domain R7-EFG): 3.46 log2 enrichment (interaction score)
